Data on 45 compounds can be found in the antibiotic and cytotoxicity screens of Wong et al. (2023).

Structures are written as SMILES. The campaign covered roughly 39,000 compounds. About 3,300 (8.5%) were called active. Many of the other results were omitted from the sample, so actives are more common in it than they were.

For this assay, the system named is HepG2. As to the kind of experiment: cytotoxicity call (relative viability < 0.9). The conditions noted are these: 10 µM.
For the compound `COc1ccc(CN(C)C[C@@H]2OCCCC[C@H](C)Oc3ccc(NC(=O)Nc4ccccc4)cc3C(=O)N([C@H](C)CO)C[C@H]2C)cc1`, the cytotoxicity call was “inactive”.

Take `CC(C)CC#Cc1cnc2c(c1)C(=O)N([C@@H](C)CO)C[C@@H](C)[C@@H](CN(C)S(=O)(=O)c1cccs1)O2`: the cytotoxicity call was “inactive”.

On to `Cc1noc(C)c1NC(=O)Nc1ccc2c(c1)C(=O)N([C@@H](C)CO)C[C@@H](C)[C@H](CN(C)C(=O)Nc1cccc3ccccc13)O2`, for which the cytotoxicity call was “inactive”.

On to `C[C@H]1CN([C@@H](C)CO)C(=O)c2cccc(NS(=O)(=O)c3ccc(F)cc3)c2O[C@H]1CN(C)S(C)(=O)=O`, for which the cytotoxicity call is “inactive”.

Take `C[C@H]1CN([C@@H](C)CO)C(=O)c2cccc(NC(=O)c3nc4ccccc4s3)c2O[C@@H]1CN(C)Cc1ccc(Oc2ccccc2)cc1`: the cytotoxicity call was “inactive”.

Turning to `CO[C@@H]1CN(C)C(=O)c2ccc(NS(=O)(=O)CC(F)(F)F)cc2OC[C@@H](C)N(C(=O)c2ccc3c(c2)OCO3)C[C@@H]1C`, the cytotoxicity call is “inactive”.

In the case of `O=C(CCCCCC(=O)Nc1ccccc1O)N/N=C/[C@H](O)[C@@H](O)[C@H](O)[C@H](O)CO[C@H]1O[C@H](CO)[C@H](O)[C@H](O)[C@H]1O`, the cytotoxicity call is “inactive”.

As for `Nc1ncn(C2OC(CO)C(O)C2O)c(=O)n1` (stereo unspecified), the cytotoxicity call was “active”.

Consider `C[C@@H]1CN([C@H](C)CO)C(=O)c2cc(NC(=O)NC3CCCCC3)ccc2O[C@@H](C)CCCCO[C@@H]1CN(C)C(=O)Nc1ccc(F)cc1`, for which the cytotoxicity call is “inactive”.

Turning to `C[C@H]1CN([C@@H](C)CO)C(=O)Cc2cc(NC(=O)CCCCCC(=O)Nc3ccccc3N)ccc2O[C@H]1CN(C)Cc1ccc(Oc2ccccc2)cc1`, the cytotoxicity call is “inactive”.

Take `C[C@H]1CCCCO[C@H](CN(C)C(=O)Nc2ccc3c(c2)OCO3)[C@@H](C)CN([C@@H](C)CO)C(=O)c2cc(NS(=O)(=O)c3ccc(Cl)cc3)ccc2O1`: the cytotoxicity call is “active”.

Turning to `CN(C)CCOC(c1ccccc1)c1ccccc1.Cl`, the cytotoxicity call was “inactive”.

Turning to `CCCCCCCCCCCCCCCC(=O)OC[C@H](NC(=O)C(Cl)Cl)[C@H](O)c1ccc([N+](=O)[O-])cc1`, the cytotoxicity call is “inactive”.

In the case of `C[C@H]1CN([C@@H](C)CO)C(=O)Cc2cc(NC(=O)Nc3ccc(C(F)(F)F)cc3)ccc2O[C@H]1CN(C)CC1CCCCC1`, the cytotoxicity call was “active”.

`Cc1ccc(S(=O)(=O)N(C)C[C@H]2OCCCC[C@H](C)Oc3ccc(NC(=O)Nc4ccc(C(F)(F)F)cc4)cc3C(=O)N([C@@H](C)CO)C[C@@H]2C)cc1`: the cytotoxicity call was “inactive”.

On to `CCc1nnc(SCC(=O)OC)[nH]1`, for which the cytotoxicity call is “inactive”.

With `COc1ccccc1[C@@H](NC(=O)C1CCN(CCc2ccc(Br)cc2)CC1)c1ccccn1`, the cytotoxicity call is “inactive”.

As for `Cc1ccc(S(=O)(=O)N(C)C[C@@H]2Oc3ccc(NS(=O)(=O)c4ccc(F)cc4)cc3CC(=O)N([C@H](C)CO)C[C@H]2C)cc1`, the cytotoxicity call was “inactive”.

For `CCCNC(=O)N1C[C@]2(CN(C2)S(=O)(=O)c2ccccc2)c2c(n(c3cc(ccc23)OC)C)[C@H]1CO`, the cytotoxicity call is “active”.

As to `C[C@@H]1CN([C@@H](C)CO)C(=O)Cc2cc(NC(=O)Cc3cn(C)c4ccccc34)ccc2O[C@H]1CN(C)Cc1ccc(C(F)(F)F)cc1`, the cytotoxicity call is “active”.

With `CC12C=CC(=O)C=C1CCC1C2C(O)CC2(C)C1CCC2(O)C(=O)COC(=O)CCC(=O)O` (stereo unspecified), the cytotoxicity call was “inactive”.

As to `CNC[C@@H]1OCCCC[C@@H](C)Oc2ccc(NS(=O)(=O)c3c(C)noc3C)cc2C(=O)N([C@H](C)CO)C[C@@H]1C`, the cytotoxicity call is “inactive”.

As to `COc1ccc(NC(=O)Nc2ccc3c(c2)C(=O)N([C@@H](C)CO)C[C@@H](C)[C@@H](CN(C)S(=O)(=O)c2ccc(Cl)cc2)OCCCC[C@@H](C)O3)cc1`, the cytotoxicity call was “inactive”.

Consider `C[C@@H]1CCCCO[C@H](CN(C)Cc2ccc(Cl)c(Cl)c2)[C@@H](C)CN([C@H](C)CO)C(=O)c2cc(NS(=O)(=O)c3cccs3)ccc2O1`, for which the cytotoxicity call was “active”.

As to `CCOC(=O)CSc1nc(=O)cc(C)[nH]1`, the cytotoxicity call is “inactive”.

On to `COc1ccc(NC(=O)Nc2ccc3c(c2)C(=O)N([C@@H](C)CO)C[C@@H](C)[C@@H](CN(C)CC2CCCCC2)OCCCC[C@H](C)O3)cc1`, for which the cytotoxicity call is “inactive”.

Take `CN(C)CCCNC(=O)C[C@@H]1CC[C@H](NS(=O)(=O)c2ccccc2)[C@H](CO)O1`: the cytotoxicity call is “inactive”.

For the compound `C[C@@H]1CN([C@H](C)CO)C(=O)Cc2cc(NC(=O)C3CC3)ccc2O[C@H]1CN(C)C(=O)Nc1ccccc1`, the cytotoxicity call was “inactive”.

As to `Cc1ccc(S(=O)(=O)Nc2ccc3c(c2)CC(=O)N([C@@H](C)CO)C[C@@H](C)[C@@H](CN(C)C(=O)NC(C)C)O3)cc1`, the cytotoxicity call is “inactive”.

Take `C[C@H](CO)N1C[C@H](C)[C@H](CN(C)Cc2ccccc2)Oc2ccc(NC(=O)CCCCCC(=O)Nc3ccccc3N)cc2CC1=O`: the cytotoxicity call is “inactive”.

Regarding `CC(C)CC#Cc1ccc2c(c1)O[C@@H](CN(C)C(=O)C1CCOCC1)[C@H](C)CN([C@@H](C)CO)S2(=O)=O`, the cytotoxicity call was “inactive”.

In the case of `CN(C)CC#Cc1ccc([C@@H]2[C@@H](CO)N3CCCCN(C(=O)CN(C)C)C[C@@H]23)cc1`, the cytotoxicity call was “inactive”.

Take `C[C@@H]1CN([C@@H](C)CO)C(=O)c2cc(C#Cc3ccc(F)cc3)cnc2O[C@H]1CN(C)Cc1ccccn1`: the cytotoxicity call was “inactive”.

Turning to `COc1ccc(NC(=O)N(C)C[C@H]2OCCCC[C@@H](C)Oc3ccc(NC(=O)C4CCCCC4)cc3C(=O)N([C@H](C)CO)C[C@@H]2C)cc1`, the cytotoxicity call was “inactive”.

For `CSC(=N)NCCC[C@@H](N)C(=O)O`, the cytotoxicity call is “inactive”.

`C[C@@H]1CN([C@H](C)CO)C(=O)Cc2cc(NC(=O)CCCCCC(=O)Nc3ccccc3N)ccc2O[C@@H]1CN(C)Cc1ccc(-c2ccccc2)cc1`: the cytotoxicity call was “active”.

As to `Cn1nc(O)c(=O)[nH]c1=S`, the cytotoxicity call was “inactive”.

With `CN(C)CCCNC(=O)C[C@@H]1CC[C@@H]2[C@H](COc3ccc(NC(=O)c4ccc5c(c4)OCO5)cc3C(=O)N2C)O1`, the cytotoxicity call was “inactive”.

In the case of `COc1ccc(-c2cc(=O)c3c(O)cc(OC)c(OC)c3o2)c(OC)c1`, the cytotoxicity call is “inactive”.

Take `Cc1ccc(NC(=O)Nc2cc(C(F)(F)F)ccc2F)cc1Nc1ccc2c(c1)NC(=O)/C2=C\c1ccc[nH]1`: the cytotoxicity call is “active”.

As for `C[C@@H](N)c1cnn(-c2ccccc2F)c1`, the cytotoxicity call is “inactive”.

As for `Cc1ccc(S(=O)(=O)Nc2ccc3c(c2)C(=O)N([C@@H](C)CO)C[C@@H](C)[C@H](CN(C)C(=O)Cc2ccccc2)OCCCC[C@H](C)O3)cc1`, the cytotoxicity call is “inactive”.

Regarding `COCC(=O)Nc1ccc2c(c1)OC[C@@H](C)N(Cc1ccccc1F)C[C@H](C)[C@H](OC)CN(C)C2=O`, the cytotoxicity call is “inactive”.

For `O=c1nc[nH]c2c1ncn2[C@@H]1C[C@@H](O)[C@H](CO)O1`, the cytotoxicity call was “inactive”.

`O=S1(=O)N[C@H](c2ccccc2)CO1`: the cytotoxicity call was “inactive”.
